Screening data as filed in PubChem.
PPARg SRC-3 ag: PPARgamma agonists recruiting SRC-3 coactivator, primary screen, biochemical. activation, % at 8 µM. biochemical PPARgamma/SRC-3 coactivator recruitment assay. 0.26% of 200,000 active. Peroxisome proliferator-activated receptor gamma (Homo sapiens), P37231. AID 731, 2007; in the data active = activation above about 23%;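 note: 0% = DMSO and 100% = reference agonist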
Target sequence (P37231 whole entry, looked up): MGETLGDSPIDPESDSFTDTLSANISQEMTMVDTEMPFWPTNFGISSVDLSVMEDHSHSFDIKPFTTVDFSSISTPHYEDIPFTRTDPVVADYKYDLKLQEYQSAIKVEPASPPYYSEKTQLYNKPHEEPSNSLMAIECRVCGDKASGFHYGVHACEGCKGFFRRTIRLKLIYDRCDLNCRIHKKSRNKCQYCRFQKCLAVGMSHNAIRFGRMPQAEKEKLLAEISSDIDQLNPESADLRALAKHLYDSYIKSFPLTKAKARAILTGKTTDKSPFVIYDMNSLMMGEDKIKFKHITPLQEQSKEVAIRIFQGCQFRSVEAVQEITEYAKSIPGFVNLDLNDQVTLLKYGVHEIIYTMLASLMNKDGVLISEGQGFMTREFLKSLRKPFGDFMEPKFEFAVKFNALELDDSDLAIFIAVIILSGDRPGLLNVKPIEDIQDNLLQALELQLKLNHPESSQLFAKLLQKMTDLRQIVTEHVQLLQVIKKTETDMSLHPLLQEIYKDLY
SRC1 TRFRET art: TR-FRET detection interference compounds, primary screen, artefact control for PPARgamma SRC-1 recruitment agonists, biochemical, TR-FRET emission ratio | TR-FRET detection artefact counter-screen; stronger effect = higher value | TR-FRET ratio at 8 µM | 0.34% of 99,000 active | AID 1051, 2008; in the data active = TR-FRET ratio above about 2300
PPARg SRC-1 ag: PPARgamma agonists recruiting SRC-1 coactivator, primary screen, biochemical; 0.41% of 200,000 active; Peroxisome proliferator-activated receptor gamma (Homo sapiens), P37231; activation, % at 8 µM; PPARgamma-SRC-1 coactivator recruitment biochemical assay; in the data active = activation above about 19%;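 note: 0% = DMSO and 100% = reference agonist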
SRC3 TRFRET art: TR-FRET detection interference compounds, artefact control for PPARgamma SRC-3 recruitment agonists, biochemical, TR-FRET ratio. TR-FRET artefact counter-screen, PPARgamma/SRC-3 format; stronger effect = higher value. TR-FRET ratio at 8 µM. 0.39% of 99,000 active. AID 1048, 2008; in the data active = TR-FRET ratio above about 2000
TR-FRET SRC-2 ct: TR-FRET signal artefacts, primary screen, artefact control for PPARgamma SRC-2 agonist project, biochemical. TR-FRET artefact counter-screen; stronger effect = higher value. TR-FRET ratio at 8 µM. 0.4% of 200,000 active; in the data active = TR-FRET ratio above about 2000
PPARg SRC-2 ag: agonists of PPARg-SRC-2 recruitment, primary screen, biochemical, HTS; Peroxisome proliferator-activated receptor gamma (Homo sapiens), P37231; 0.34% of 200,000 active; activation, % at 8 µM; PPARgamma LBD-SRC-2 recruitment; AID 1032, 2008;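 note: 0% = vehicle and 100% = reference agonist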
PPARg SRC2 ag: agonists of PPARgamma SRC-2 coactivator recruitment, confirmation, biochemical, HTS; shares compounds with PPARg SRC-3 ag; biochemical SRC-2 recruitment by PPARgamma; activation, % at 8 µM; 52% of 790 active; AID 1297, 2008;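 note: 0% = vehicle alone and 100% = reference agonist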
PPARg SRC1 ag: PPARgamma agonists recruiting SRC-1 coactivator, confirmation, biochemical; 43% of 790 active; AID 1300, 2008; PPARgamma–SRC-1 coactivator recruitment biochemical assay; activation, % at 8 µM; shares compounds with PPARg SRC-3 ag; in the data active = activation above about 20%;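 note: 0% = vehicle wells and 100% = reference agonist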
PPARg SRC3 ag: PPARgamma-driven SRC-3 coactivator recruitment agonists, confirmation, biochemical | shares compounds with PPARg SRC-3 ag | biochemical PPARgamma-SRC-3 coactivator recruitment, agonist mode | activation, % at 8 µM | 29% of 790 active; in the data active = activation above about 24%;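 note: 0% = vehicle wells and 100% = reference agonist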
The depositor's hits bear a star; nt = no result shown. An excerpt weighted towards active compounds, which were near 0.84% of everything screened. Cut-off read from the data, not from the text of the source, unless noted: active = activation above about 22%; inactive = the rest.

SMILES | PPARg SRC-3 ag | SRC1 TRFRET art | PPARg SRC-1 ag | SRC3 TRFRET art | TR-FRET SRC-2 ct | PPARg SRC-2 ag | PPARg SRC2 ag | PPARg SRC1 ag | PPARg SRC3 ag
O=c1c([N+](=O)[O-])cccn1Cc1cccc(Cl)c1 | 4.0 | 2135 | 4.1 | 1643 | 1741 | 1.6 | nt | nt | nt
Cc1nnc(N2C(=O)C(O)=C(C(=O)c3ccco3)C2c2ccc(F)cc2)s1 (centres undefined) | 49.5* | nt | 27.9* | nt | 2061* | 38.1* | 41.1* | 32.4* | 28.2*
COC(=O)CCS(=O)(=O)c1nc(-c2ccccc2)cc(C(F)(F)F)n1 | 8.6 | nt | 21.4* | nt | 1639 | 5.2 | 7.5 | 16.1 | 11.1
O=C(O)CCC(=O)NNC(=O)c1cccs1 | 5.7 | 1830 | 4.2 | 1638 | 1660 | 7.0 | nt | nt | nt
O=C(COC(=O)c1cccc(S(=O)(=O)N2CCOCC2)c1)Nc1nc(-c2ccccc2Cl)cs1 | 2.8 | nt | 8.9 | nt | 1499 | 1.6 | nt | nt | nt
S=C(c1ccc(-c2ccc(Cl)cc2)o1)N1CCCCC1 | -0.8 | nt | -1.6 | nt | 1533 | -5.7 | nt | nt | nt
CCOc1ccc(C2C(C#N)=C(N)SC(N)=C2C#N)c(OCC)c1 | 17.4 | nt | 26.7* | nt | 1849 | 4.4 | 6.6 | 4.3 | 4.1
CCN(CC)CCN1C(=O)C(O)=C(C(=O)c2cc3ccccc3o2)C1c1cccnc1 (centres undefined) | 52.2* | nt | 33.0* | nt | 2274* | 39.5* | 11.3 | 7.7 | 8.2
Cc1cc(C(=O)OCC(=O)c2ccc(Br)s2)c(C)o1 | 31.3* | nt | 19.7* | nt | 1872 | 7.8 | 41.1* | 30.2* | 29.7*
CC(=O)C1=C(O)C(=O)N(c2nccs2)C1c1ccccc1 (centres undefined) | 16.2 | nt | 10.2 | nt | 1601 | 27.0* | 22.1* | 16.2 | 13.5
CN1/C(=C\C(=O)c2ccco2)C(C)(C)c2ccccc21 | 26.4* | nt | 4.8 | nt | 1942 | 18.6 | 19.4 | 11.2 | 12.9
O=C(c1ccccc1)c1sc(N2CCCCCC2)nc1-c1ccccc1 | 23.4 | nt | 19.2* | nt | 1948 | 7.0 | 15.6 | 13.3 | 8.0
Cn1c(=O)cc(SCC(=O)Nc2ccccn2)c2ccccc21 | 65.1* | nt | 44.6* | nt | 2585* | 59.0* | 33.8* | 23.5* | 26.7*
CC1(C)CC(=O)C(C(C2=C(O)CC(C)(C)CC2=O)c2ccc(Br)s2)C(=O)C1 (centres undefined) | 1.3 | 1891 | 8.9 | 1452 | 1677 | 7.4 | nt | nt | nt
O=C(N/N=C/c1ccc(N2CCOCC2)o1)c1cccc(C(F)(F)F)c1 | 12.7 | nt | 11.7 | nt | 1609 | 23.6* | 5.6 | 3.8 | 3.9
C/C(=N\NC(=O)c1ccc(O)cc1)c1ccc2c(c1)Nc1ccccc1S2 | 14.5 | 1994 | 17.1 | 1673 | 1763 | 27.1* | 9.7 | 5.7 | 7.1
O=[N+]([O-])c1ccc2[nH]c(O)c(N=NC(=S)NCC3CCCO3)c2c1 (centres undefined) | -6.2 | 1664 | 3.2 | 1631 | 1299 | -4.0 | nt | nt | nt
CC(C)N(C(=O)COC(=O)[C@@H]1CC(O)CN1S(=O)(=O)c1ccc(C(C)(C)C)cc1)C(C)C (some centres undefined) | 0.3 | 1936 | 10.0 | 1547 | 1185 | -6.0 | nt | nt | nt
CNC(=S)N1N=C(c2ccc(OC)cc2)CC1c1ccc(N(C)C)cc1 (centres undefined) | 12.9 | nt | -2.2 | nt | 1566 | 4.6 | nt | nt | nt
COc1ccccc1C(=O)Nc1ccc2c(c1)nc(CN1CCCCC1)n2C | 1.2 | 1550 | 2.8 | 1799 | 1591 | 8.4 | nt | nt | nt
